This note sets out measurements from PubChem BioAssay (EPA / NIEHS).

Results filed as inconclusive are left out. Activity calls are given as the source filed them. The calls were made as follows, unless noted: active = hit-call score of the fitted dose curve at least 0.9, where 1 is the maximum; inactive = score below 0.9.

The target in test [1] is Bile acid receptor (Homo sapiens) (UniProt Q96RI1). In words: ATG_FXR_TRANS: Attagene TRANS-FACTORIAL HepG2 Assay for Farnesoid X Receptor (FXR) (AID 2282979; active = hit-call score of the fitted dose curve at least 0.9, where 1 is the maximum;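 also: hits raise reporter mRNA above DMSO so AC50 marks FXR activation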). As to conditions: HepG2 Attagene TRANS FXR-GAL4 reporter transcription. Summed up: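 HepG2 cells transiently transfected with reporter constructs in which a chimeric FXR-GAL4 protein drives a GAL4-UAS reporter; 24 h compound exposure. Reporter mRNA measured by RT-PCR, FAM labelling, HpaI digestion and capillary electrophoresis; gain-of-signal versus DMSO.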

A short description of test [2]: ATG_M_06_TRANS: Attagene TRANS-FACTORIAL HepG2 Assay for M06 Transcription Factor (Internal Marker) (AID 2282983; active = hit-call score of the fitted dose curve at least 0.9, where 1 is the maximum). The note with it: HepG2 Attagene TRANS M06 internal marker reporter. The method, boiled down:
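In this multiplexed HepG2 system, compounds are incubated 24 h with cells carrying GAL4-UAS reporter units. Reporter RNA is amplified and resolved by capillary electrophoresis, and induction is scored against DMSO.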

In test [3] the target is Nuclear receptor subfamily 4 group A member 2 (Homo sapiens) (UniProt P43354). In words: ATG_NURR1_TRANS: Attagene TRANS-FACTORIAL HepG2 Assay for human Nuclear Receptor Related Protein 1 (NURR1) (AID 2282985; active = hit-call score of the fitted dose curve at least 0.9, where 1 is the maximum). As to conditions: HepG2 Attagene TRANS reporter, mRNA readout. Summed up: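 Reporter transcript induction, measured by RT-PCR with fluorescent labelling, HpaI digestion and capillary electrophoresis, after 24 hr dosing of human HepG2 cells transiently expressing an exogenous NR-Gal4 fusion with GAL4-UAS-driven reporters; DMSO as baseline.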

In test [4] the target is Transcriptional activator Myb (Homo sapiens) (UniProt P10242). In words: ATG_Myb_CIS: Attagene CIS-FACTORIAL HepG2 Assay for human Myeloblastosis (Myb) Proto-Oncogene Transcription Factor (AID 2282986). The note with it: HepG2 Attagene CIS-FACTORIAL Myb reporter transcription; actives raise or lower the signal. The method, boiled down: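 Reporter mRNA is quantified by RT-PCR and capillary electrophoresis 24 h after dosing HepG2 cells transfected with cis-regulated reporter units, which track endogenous transcription factor activity. Gain and loss of signal are fitted versus DMSO baseline.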

In test [5] the target is Nuclear respiratory factor 1 (Homo sapiens) (UniProt Q16656). In words: ATG_NRF1_CIS: Attagene CIS-FACTORIAL HepG2 Assay for human Nuclear Respiratory Factor 1 (NRF1) Orphan Gene (AID 2282987). The note with it: HepG2 NRF1 cis-element reporter, Attagene multiplex; actives raise or lower the signal. The method, boiled down:
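Endogenous NRF1-driven reporter transcription in transfected HepG2 cells after 24 h treatment. Readout: RT-PCR products, 6-FAM labelled and resolved by capillary electrophoresis; changes fitted both directions relative to DMSO.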

A short description of test [6]: ATG_NFI_CIS: Attagene CIS-FACTORIAL HepG2 Assay for human Nuclear Factor I (NFI) (AID 2282989). As to conditions: HepG2 cis-regulatory reporter, NFI response element transcription; actives raise or lower the signal. Summed up:
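After transient transfection of HepG2 with cis-promoter reporter constructs and 24 h dosing, RNA is reverse-transcribed, amplified, 6-FAM end-labelled and HpaI-digested before capillary analysis. Bidirectional curve fitting against DMSO.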

Test [7] concerns the target Myc proto-oncogene protein (Homo sapiens) (UniProt P01106). In words: ATG_Myc_CIS: Attagene CIS-FACTORIAL HepG2 Assay for human Myelocytomatosis (Myc) Proto-Oncogene Transcription Factor (AID 2282990). The note with it: HepG2, Attagene cis-reporter transcription factor activity; actives raise or lower the signal. Summed up: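 HepG2, transient MRTU transfection (cis promoters, endogenous TFs); 24 h dosing; TriZol RNA → oligo(dT) RT → PCR → 6-FAM primer extension → HpaI cut → CE. Bidirectional fit vs DMSO.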

The nature of test [8]: ATG_NF_kB_CIS: Attagene CIS-FACTORIAL HepG2 Assay for human Nuclear Factor Kappa B (NF-kB) (AID 2282991). As to conditions: HepG2 Attagene cis-factorial NF-kB reporter mRNA; actives raise or lower the signal. The method, boiled down:
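Readout is reporter transcript level, gain or loss versus DMSO, measured 24 h post-dose via RT-PCR, fluorescent labelling and capillary electrophoresis. Human HepG2 liver cells carried transiently transfected CIS reporter constructs reflecting endogenous factors.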

The nature of test [9]: ATG_NRF2_ARE_CIS: Attagene CIS-FACTORIAL HepG2 Assay for human Nuclear Factor Erythroid 2 Related Factor 2 (NFR2) response to Antioxidant Response Elements (ARE) (AID 2282992). As to conditions: HepG2 Attagene ARE/NRF2 reporter, transcription factor activity; actives raise or lower the signal. The method, boiled down: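 Using transiently transfected HepG2 cells exposed for 24 h, reporter mRNA levels were determined by RT-PCR with fluorescent primer extension and capillary electrophoresis, analysed for gain or loss of signal against DMSO.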

Test [10] is described as follows: ATG_Oct_MLP_CIS: Attagene CIS-FACTORIAL HepG2 Assay for human Octamer-Binding Transcription Factor (Oct) (AID 2282993). As to conditions: HepG2 Attagene cis-factorial Oct reporter, mRNA; actives raise or lower the signal. Summed up:
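Cells of the HepG2 line express promoter-controlled reporter sequences whose mRNA levels, after 24 h treatment, are measured by RT-PCR and capillary electrophoresis. Increases and decreases are scored relative to DMSO.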

Test [11] concerns the target Cellular tumor antigen p53 (Homo sapiens) (UniProt P04637). In words: ATG_p53_CIS: Attagene CIS-FACTORIAL HepG2 Assay for human p53 Transcription Factor (AID 2282994). As to conditions: HepG2 p53 cis-element reporter, Attagene mRNA; actives raise or lower the signal. Summed up: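 In HepG2 cells, reporter transcription units under cis-regulatory promoters were transiently introduced. Following 24 h treatment, RNA was processed to labelled, digested cDNA fragments read by capillary electrophoresis; fitting was bidirectional versus DMSO.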

The nature of test [12]: BSK_3C_uPAR: BioMAP Diversity Plus: 3C Assay for Urokinase-type plasminogen activator receptor (uPAR) Biomarker Activity (AID 2282998). The note with it: BioMAP 3C HUVEC, uPAR biomarker ELISA; actives raise or lower the signal. The method, boiled down: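 Endothelial primary cells of human umbilical vein origin received test chemical; 24 h later uPAR was assayed by ELISA. Fitting was bidirectional, DMSO as negative control.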
(In general: In an ELISA, binding on a coated surface is turned into a signal by an enzyme label.)

Test [13] can be described thus: BSK_3C_VCAM1: BioMAP Diversity Plus: 3C Assay for Vascular cell adhesion molecule 1 (VCAM1) Biomarker Activity (AID 2282999). As to conditions: BioMAP 3C HUVEC, VCAM1 ELISA, cytokine-stimulated; actives raise or lower the signal. The method, boiled down:
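Activity fitted in both directions relative to DMSO, with ELISA measurement of the surface marker on primary HUVEC (3C) at 24 h post-treatment; parallel SRB staining (0.1% SRB, TCA-fixed, 560 nm) flagged overt cytotoxicity.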

The target in test [14] is Hepatocyte nuclear factor 4-alpha (Homo sapiens) (UniProt P41235). In words: ATG_HNF4a_TRANS: Attagene TRANS-FACTORIAL HepG2 Assay for human Hepatocyte Nuclear Factor 4 alpha (HNF4a) (AID 2282982; active = hit-call score of the fitted dose curve at least 0.9, where 1 is the maximum). As to conditions: HepG2 HNF4a transactivation reporter, mRNA readout. Summed up: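 Activity of an exogenous HNF4a–Gal4 fusion scored as induced GAL4-UAS reporter transcripts after 24 h chemical exposure of transfected human HepG2 cells. Read-out via RT-PCR with 6-FAM labelling and capillary electrophoresis; rise over DMSO baseline.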

Test [15] in a line: ATG_M_32_TRANS: Attagene TRANS-FACTORIAL HepG2 Assay for M32 Transcription Factor (Internal Marker) (AID 2282984; active = hit-call score of the fitted dose curve at least 0.9, where 1 is the maximum;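 also: transcript level of a background control reporter unit measured by RT-PCR and capillary electrophoresis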). The note with it: HepG2 Attagene TRANS M32 internal marker reporter. Summed up:
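Internal background reporter in transfected HepG2: after 24 h chemical exposure, RNA reverse-transcribed, reporter cDNA amplified, fluorescently labelled and HpaI-cut, then sized by capillary electrophoresis. Gain of signal fitted against DMSO control.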

Test [16] deals with Oxysterols receptor LXR-alpha (Homo sapiens) (UniProt Q13133). In words: ATG_LXRa_TRANS: Attagene TRANS-FACTORIAL HepG2 Assay for human Liver X Receptor alpha (LXRa) (AID 2282980; active = hit-call score of the fitted dose curve at least 0.9, where 1 is the maximum). The note with it: HepG2 Attagene TRANS reporter, LXRa transactivation. Summed up: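 HepG2 cells were transiently transfected with multiplexed reporter units driven by chimeric LXRa–GAL4 fusion proteins, then dosed for 24 h. Reporter mRNA was quantified by RT-PCR, fluorescent labelling and capillary electrophoresis; gain of signal fitted against DMSO baseline.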

Test [17] in a line: BSK_3C_TissueFactor: BioMAP Diversity Plus: 3C Assay for Tissue Factor Biomarker Activity (AID 2282997). The note with it: BioMAP 3C HUVEC, tissue factor biomarker readout; actives raise or lower the signal. The method, boiled down:
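Readout: Tissue Factor ELISA. Cells: human primary umbilical vein endothelium. Time: 24 h after dosing. Analysis: bidirectional fit, DMSO baseline.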

Test [18] in a line: BSK_4H_Eotaxin3: BioMAP Diversity Plus: 4H Assay for Eotaxin 3 Biomarker Activity (AID 2283000).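 As to outcome: CCL26 protein level quantified by ELISA in parallel with SRB cytotoxicity check.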 As to conditions: primary human endothelial cells (HUVEC); actives raise or lower the signal. Summed up: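 HUVEC, 24 h post-dose, ELISA for Eotaxin-3/CCL26. Gain or loss of signal fitted bidirectionally vs DMSO baseline.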

Nuclear respiratory factor 1 (Homo sapiens), sequence (Q16656 whole entry, looked up): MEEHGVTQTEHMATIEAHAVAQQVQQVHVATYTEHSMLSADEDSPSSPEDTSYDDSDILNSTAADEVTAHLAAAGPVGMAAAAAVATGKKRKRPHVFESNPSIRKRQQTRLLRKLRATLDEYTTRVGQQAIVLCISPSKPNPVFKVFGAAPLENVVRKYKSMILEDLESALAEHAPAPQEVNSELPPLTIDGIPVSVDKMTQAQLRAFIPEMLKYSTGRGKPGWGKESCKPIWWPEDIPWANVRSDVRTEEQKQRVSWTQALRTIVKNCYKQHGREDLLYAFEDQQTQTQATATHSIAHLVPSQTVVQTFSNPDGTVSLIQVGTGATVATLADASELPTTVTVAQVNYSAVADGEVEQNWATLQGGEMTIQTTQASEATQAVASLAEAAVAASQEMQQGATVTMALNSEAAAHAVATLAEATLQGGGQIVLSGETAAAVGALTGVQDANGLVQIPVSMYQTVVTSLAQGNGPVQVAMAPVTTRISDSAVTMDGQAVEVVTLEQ
Hepatocyte nuclear factor 4-alpha (Homo sapiens), sequence (P41235 whole entry, looked up, the tested form may be a part): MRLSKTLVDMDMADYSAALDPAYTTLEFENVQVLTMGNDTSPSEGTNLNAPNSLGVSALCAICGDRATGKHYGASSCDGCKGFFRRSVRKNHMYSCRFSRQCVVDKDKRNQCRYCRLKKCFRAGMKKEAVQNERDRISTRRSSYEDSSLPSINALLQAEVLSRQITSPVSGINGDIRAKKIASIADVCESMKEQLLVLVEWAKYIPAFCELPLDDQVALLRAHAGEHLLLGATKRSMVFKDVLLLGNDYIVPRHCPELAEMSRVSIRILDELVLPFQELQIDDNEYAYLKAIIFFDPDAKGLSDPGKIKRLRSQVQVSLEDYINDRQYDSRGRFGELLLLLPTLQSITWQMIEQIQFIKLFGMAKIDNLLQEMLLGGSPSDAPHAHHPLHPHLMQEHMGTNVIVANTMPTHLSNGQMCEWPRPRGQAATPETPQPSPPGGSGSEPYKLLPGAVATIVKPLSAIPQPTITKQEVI
Cellular tumor antigen p53 (Homo sapiens), sequence (P04637 whole entry, looked up, the tested form may be a part): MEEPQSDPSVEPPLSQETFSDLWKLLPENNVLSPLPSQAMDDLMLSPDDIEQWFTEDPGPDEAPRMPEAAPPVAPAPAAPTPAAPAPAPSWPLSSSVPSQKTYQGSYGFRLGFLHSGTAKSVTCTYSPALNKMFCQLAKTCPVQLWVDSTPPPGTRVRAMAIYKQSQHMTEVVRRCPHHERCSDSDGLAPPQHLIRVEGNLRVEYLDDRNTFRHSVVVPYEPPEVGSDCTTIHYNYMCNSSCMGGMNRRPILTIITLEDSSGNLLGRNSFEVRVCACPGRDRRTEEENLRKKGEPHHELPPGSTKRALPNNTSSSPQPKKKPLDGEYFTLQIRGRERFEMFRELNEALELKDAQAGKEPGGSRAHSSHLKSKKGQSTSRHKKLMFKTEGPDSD
Nuclear receptor subfamily 4 group A member 2 (Homo sapiens), sequence (P43354 whole entry, looked up, the tested form may be a part): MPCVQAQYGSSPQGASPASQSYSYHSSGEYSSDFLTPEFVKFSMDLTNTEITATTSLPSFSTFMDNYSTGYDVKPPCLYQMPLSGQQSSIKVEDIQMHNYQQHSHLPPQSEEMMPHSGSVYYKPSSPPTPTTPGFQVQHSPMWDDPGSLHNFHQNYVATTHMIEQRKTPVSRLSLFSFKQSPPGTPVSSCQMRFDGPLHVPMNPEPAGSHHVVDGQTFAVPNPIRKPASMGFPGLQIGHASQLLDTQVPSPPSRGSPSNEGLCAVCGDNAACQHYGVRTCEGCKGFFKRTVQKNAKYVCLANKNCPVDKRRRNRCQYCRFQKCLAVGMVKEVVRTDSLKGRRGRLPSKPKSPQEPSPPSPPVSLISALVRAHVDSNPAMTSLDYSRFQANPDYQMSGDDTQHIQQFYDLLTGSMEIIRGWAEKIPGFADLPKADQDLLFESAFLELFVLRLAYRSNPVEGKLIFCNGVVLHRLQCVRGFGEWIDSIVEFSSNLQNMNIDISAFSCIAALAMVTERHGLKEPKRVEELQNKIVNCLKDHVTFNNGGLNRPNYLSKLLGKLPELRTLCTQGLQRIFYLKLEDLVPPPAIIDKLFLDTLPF
Myc proto-oncogene protein (Homo sapiens), sequence (P01106 whole entry, looked up): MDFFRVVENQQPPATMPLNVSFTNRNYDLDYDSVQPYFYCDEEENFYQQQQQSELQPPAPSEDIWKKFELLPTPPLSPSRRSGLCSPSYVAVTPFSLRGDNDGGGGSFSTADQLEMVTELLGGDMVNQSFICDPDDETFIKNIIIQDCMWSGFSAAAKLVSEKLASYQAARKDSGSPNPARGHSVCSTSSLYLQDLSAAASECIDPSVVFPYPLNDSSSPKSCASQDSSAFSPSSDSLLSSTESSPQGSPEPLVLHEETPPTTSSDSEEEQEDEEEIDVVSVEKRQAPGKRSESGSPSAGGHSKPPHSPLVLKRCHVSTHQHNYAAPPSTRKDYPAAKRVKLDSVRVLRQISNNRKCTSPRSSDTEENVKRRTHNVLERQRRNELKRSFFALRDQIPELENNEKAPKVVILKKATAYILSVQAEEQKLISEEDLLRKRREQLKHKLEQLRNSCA
Transcriptional activator Myb (Homo sapiens), sequence (P10242 whole entry, looked up): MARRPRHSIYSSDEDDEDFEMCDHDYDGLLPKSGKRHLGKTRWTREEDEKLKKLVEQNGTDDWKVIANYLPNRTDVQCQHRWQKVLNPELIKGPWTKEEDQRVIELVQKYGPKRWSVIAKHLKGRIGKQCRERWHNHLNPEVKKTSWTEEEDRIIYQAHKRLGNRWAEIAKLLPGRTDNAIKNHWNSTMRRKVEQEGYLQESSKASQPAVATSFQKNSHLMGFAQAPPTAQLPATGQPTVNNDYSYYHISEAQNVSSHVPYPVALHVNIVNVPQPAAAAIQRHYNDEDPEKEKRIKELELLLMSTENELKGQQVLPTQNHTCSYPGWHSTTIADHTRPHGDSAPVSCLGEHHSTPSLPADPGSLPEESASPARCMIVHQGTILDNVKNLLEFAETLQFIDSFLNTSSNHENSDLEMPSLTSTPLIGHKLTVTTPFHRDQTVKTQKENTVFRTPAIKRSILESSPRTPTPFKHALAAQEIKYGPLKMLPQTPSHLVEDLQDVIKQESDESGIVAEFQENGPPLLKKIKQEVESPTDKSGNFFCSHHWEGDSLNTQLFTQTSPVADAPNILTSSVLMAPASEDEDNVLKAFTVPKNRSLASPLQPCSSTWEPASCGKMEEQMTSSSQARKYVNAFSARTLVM
Oxysterols receptor LXR-alpha (Homo sapiens), sequence (Q13133 whole entry, looked up, the tested form may be a part): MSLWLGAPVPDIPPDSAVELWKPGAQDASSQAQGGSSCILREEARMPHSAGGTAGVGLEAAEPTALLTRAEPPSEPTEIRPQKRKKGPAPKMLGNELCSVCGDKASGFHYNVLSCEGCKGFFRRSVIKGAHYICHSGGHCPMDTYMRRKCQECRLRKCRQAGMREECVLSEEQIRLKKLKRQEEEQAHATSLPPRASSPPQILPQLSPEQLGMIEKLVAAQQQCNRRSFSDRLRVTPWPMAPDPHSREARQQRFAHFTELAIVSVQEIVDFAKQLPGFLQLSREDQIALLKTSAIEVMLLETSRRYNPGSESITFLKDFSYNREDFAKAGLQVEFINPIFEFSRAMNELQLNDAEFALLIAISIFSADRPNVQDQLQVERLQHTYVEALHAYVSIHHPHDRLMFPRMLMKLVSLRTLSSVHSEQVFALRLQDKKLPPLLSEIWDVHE
Bile acid receptor (Homo sapiens), sequence (Q96RI1 whole entry, looked up, the tested form may be a part): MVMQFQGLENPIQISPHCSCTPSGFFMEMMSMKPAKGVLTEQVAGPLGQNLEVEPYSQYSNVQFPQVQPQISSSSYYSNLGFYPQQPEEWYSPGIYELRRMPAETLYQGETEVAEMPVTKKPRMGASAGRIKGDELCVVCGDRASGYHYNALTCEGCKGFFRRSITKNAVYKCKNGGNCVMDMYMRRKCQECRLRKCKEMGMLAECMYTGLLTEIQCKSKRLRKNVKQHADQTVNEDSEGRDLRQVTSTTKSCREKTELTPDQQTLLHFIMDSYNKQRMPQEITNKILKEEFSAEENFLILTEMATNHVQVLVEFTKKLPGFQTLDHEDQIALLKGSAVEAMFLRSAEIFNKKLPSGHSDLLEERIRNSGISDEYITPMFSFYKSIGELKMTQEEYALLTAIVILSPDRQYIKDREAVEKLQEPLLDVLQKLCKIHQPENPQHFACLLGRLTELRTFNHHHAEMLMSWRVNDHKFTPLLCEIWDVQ

As a reminder, the AC50 is the midpoint of the concentration-response curve, whichever way the signal moves. On to `CCC(C)(C)c1ccc(O)cc1`, for which the compound was called inactive in test [1], in test [2], in test [3], in test [5], in [6] and in test [7]. Also, the result in test [8], in test [10], in test [11], in test [12] and in test [13] was inactive. The figures for the AC50 in test [4] and in test [9] were 46.1 µM (active) and 33.4 µM (active), respectively.
For `N#C/C=C/c1ccccc1`, the compound was classed as inactive in test [14], in test [2], in [15], in test [3], in [4] and in test [5]. The call in [6], in test [7], in test [8], in test [9], in test [10] and in test [11] was inactive.
On to `Nc1ccc(Cl)cc1`, for which the compound was classed as inactive in test [16], in test [2], in test [15], in test [3], in [4] and in test [5]. The call in test [6], in test [7], in test [9], in test [10], in test [11] and in test [17] was inactive. In addition, the outcome in [12], in test [13] and in test [18] was inactive.
Take `CCN(CC)c1ccccc1`: the outcome in test [16], in test [14], in test [3], in test [4], in test [5] and in test [6] was inactive. The compound was classed as inactive in test [7], in test [8], in test [9], in test [10], in test [11] and in test [12]. The result in test [13] and in test [18] was inactive.
In the case of `CCOP(=S)(OCC)SCSc1ccc(Cl)cc1`, the result in test [1], in [14], in [15], in [3], in [4] and in test [5] was inactive. The compound was classed as inactive in test [6], in test [7], in test [8], in [10] and in test [13]. For the same compound, the results for the AC50 in test [9], in test [12] and in [18] were 29.6 µM (active), 0.397 µM (active) and 7.22 µM (active), respectively.
